sEH inhibitor: blocks human soluble epoxide hydrolase activity; hit rate 0.34% among 91,000; P34913; inhibition, % at 2 µM; recombinant human sEH enzymatic activity assay; in the data active = inhibition above about 80%
CYP2C9 activ: increases human cytochrome P450 2C9 activity. hit rate 1.4% among 96,000. recombinant CYP2C9, luciferin-H conversion, luminescence; hits give high values; factor 1 = untreated enzyme, 0 = blocked. activation factor at 5 µM;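 active = activation factor of 2 or more for CYP2C9 at a 5 µM dose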
sEH act: increases human soluble epoxide hydrolase activity; hit rate 0.04% among 91,000; purified human sEH enzymatic activity, activator screen; P34913; activation, % at 2 µM; AID 717; in the data active = activation above about 37%
CYP2C19 inhib: human CYP2C19 inhibition; P33261; CYP2C19 Supersomes, luciferin-H EGE luminescence, 30 min; inhibition, % at 5 µM; hit rate 21% among 96,000; AID 778;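 active = CYP2C19 inhibition above a set limit at 5 µM in the primary screen, cut at about 50% in these data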
Target sequence (P33261 whole entry, looked up): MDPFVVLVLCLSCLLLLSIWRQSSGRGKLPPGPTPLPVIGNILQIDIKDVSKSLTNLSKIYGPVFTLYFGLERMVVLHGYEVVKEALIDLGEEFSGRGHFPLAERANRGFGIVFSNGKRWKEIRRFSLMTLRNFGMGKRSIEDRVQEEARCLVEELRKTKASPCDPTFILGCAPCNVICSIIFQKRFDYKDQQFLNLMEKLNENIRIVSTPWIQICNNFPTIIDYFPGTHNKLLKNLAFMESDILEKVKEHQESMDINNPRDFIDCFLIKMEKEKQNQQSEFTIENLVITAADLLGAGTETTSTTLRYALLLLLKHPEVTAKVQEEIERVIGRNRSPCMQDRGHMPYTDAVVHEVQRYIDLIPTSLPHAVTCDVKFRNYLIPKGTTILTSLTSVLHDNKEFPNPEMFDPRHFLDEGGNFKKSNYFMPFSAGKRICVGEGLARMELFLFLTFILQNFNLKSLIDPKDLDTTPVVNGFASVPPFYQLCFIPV
CYP2C19 activ: activators of human cytochrome P450 2C19; recombinant CYP2C19, luciferin-H EGE luminescence; hits give high values; 0 = fully inhibited enzyme, 1 = untreated enzyme; activation factor at 5 µM; 96,000 tested, under 10 active;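 active = activation factor of at least 2 at 5 µM in the primary screen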
CYP2C9 inh: blocks human cytochrome P450 2C9 | CYP2C9 Supersomes, luciferin-H conversion, luminescence | P11712 | inhibition, % at 5 µM | AID 777 | hit rate 20% among 96,000;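 active = blocking of liver enzyme CYP2C9 beyond about 50% at 5 µM, limit read from the data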
Each line names hits and unclear results; the compound was inactive in the other large screens. Most compounds without a hit are left out; they make up all but 27% or so of the library.

CC(=O)c1c(N2CCN(Cc3ccccc3)CC2)[nH]c(-c2ccccc2)nc1=S	none
Cc1ccc(S(=O)(=O)c2cc(N3CCOCC3)nc(-c3ccccc3)n2)cc1	none
CCOC(=O)c1ccc(N2C(=O)c3n[nH]c(C)c3C2c2ccc(OC)c(OC)c2)cc1 (stereo not drawn)	CYP2C19 inhib 82, CYP2C9 inh 78
COCCNC(=O)c1ccccc1NC(=O)c1ccc(Cl)c(S(=O)(=O)Nc2ccc(C)cc2C)c1	CYP2C9 inh 81.1
COc1ccc(C2c3c(oc4ccccc4c3=O)C(=O)N2Cc2ccncc2)cc1 (stereo not drawn)	CYP2C9 inh 59
Cn1c(=O)oc2cc(S(=O)(=O)NCCC(=O)NCCc3ccccc3)ccc21	CYP2C19 inhib 71.8 (no result: sEH inhibitor, sEH act)
CC(C)c1nc(SCc2c(F)cccc2Cl)c2c(=O)n(C)c(=O)n(C)c2n1	CYP2C9 inh 67 (no result: sEH inhibitor, sEH act)
Cc1cccc(-n2c(N)cc(=O)nc2SCC(=O)Nc2ccccc2)c1	none
COc1ccc(OC)c(S(=O)(=O)N2C(C)CCCC2C)c1 (stereo not drawn)	CYP2C19 inhib 93.2, CYP2C9 inh 85.4 (no result: sEH inhibitor, sEH act)
COc1ccc(Cl)cc1NC(=O)CN1CCC(n2nnc3cc(F)ccc32)CC1	CYP2C19 inhib 76
N#Cc1c(-c2ccco2)cc(C2CC2)nc1SCC(=O)c1ccccc1	none
Cc1[nH]c(=O)[nH]c(=O)c1S(=O)(=O)NCCOC12CC3CC(CC(C3)C1)C2	none (no result: sEH inhibitor, sEH act)
CCOC(=O)c1cc(-c2ccc(N)cc2)sc1N	CYP2C19 inhib 54.4, CYP2C9 inh 58.7
COc1ccc(NC(=O)CNS(=O)(=O)c2ccccc2)cc1Cl	CYP2C19 inhib 63
COCCCNC(NC(=O)c1ccc(Cl)cc1)C(Cl)(Cl)Cl (stereo not drawn)	none
N=c1n(CCN2CCCCC2)c2ccccc2n1CC(O)c1ccc(Cl)c(Cl)c1 (stereo not drawn)	CYP2C9 inh 82
O=C1CC(c2ccc3c(c2)OCO3)c2cc3c(cc2N1)OCCO3 (stereo not drawn)	CYP2C19 inhib 78.1, CYP2C9 inh 91.4
Cc1cccc(C(=O)/C=C2/c3ccccc3CC(C)(C)N2C)c1	CYP2C19 inhib 87, CYP2C9 inh 85
c1ccc(C(c2nnnn2C2CCCC2)N2CCN(c3ccccc3)CC2)cc1 (stereo not drawn)	none (no result: CYP2C9 activ, CYP2C19 inhib, CYP2C19 activ, CYP2C9 inh)
COc1ccc(NC(=S)NCC2CCCO2)c(OC)c1 (stereo not drawn)	CYP2C19 inhib 56
COC(=O)C1=C(C)N(Cc2ccc(OC)c(OC)c2)C(=O)C1	none
O=C(Cn1nc(-c2ccccc2)c2ccccc2c1=O)NCCN1CCOCC1	none (no result: sEH inhibitor, sEH act)
O=C1N=C2SCCN2/C1=C\c1ccccc1Cl	none
CCOC(=O)C1=C(C)Nc2ncnn2C1c1c[nH]c2ccccc12 (stereo not drawn)	CYP2C19 inhib 82, CYP2C9 inh 59
Nc1ncnc2nc(N3CCN(C(=O)c4ccccc4)CC3)[nH]c12	none
Cc1c(C#N)c(N=CN(C)C)c(C(=O)c2ccc(Br)cc2)n1-c1ccccc1	none
CCCN(CCC)S(=O)(=O)c1ccc(C(=O)Nc2ccc(OCC(=O)N3CCOCC3)cc2)cc1	CYP2C9 inh 80
Nn1c(SCC(=O)Nc2ccc(F)c(F)c2)nnc1C1CCCCC1	none
Cc1ccc(-c2c3c(=O)n(C)c(=O)n(C)c3cn2Cc2cccnc2)cc1	none
c1ccc(OCc2nn3c(-c4ccccn4)nnc3s2)cc1	none (no result: sEH inhibitor, sEH act)
C/C(=N\NS(=O)(=O)c1ccc(Cl)c([N+](=O)[O-])c1)c1cc2ccccc2o1	CYP2C19 inhib 96.8, CYP2C9 inh 99.8
CCCCC(=O)NCCc1ccc(OC)cc1	CYP2C19 inhib 57.4
COC(=O)c1cccc(C(=O)Nc2ccc(F)cc2)n1	none
CCCc1[nH]nc2c1C(c1ccc(OC)c(CSC3=NCCS3)c1)C(C#N)=C(N)O2 (stereo not drawn)	CYP2C9 inh 57.8
COc1ccc2[nH]c(=O)c(CN(C(=O)c3ccccn3)C3CCCCC3)cc2c1	CYP2C9 inh 63.3
Cc1cc(C)cc(NC(=O)c2cc(S(=O)(=O)NCc3ccco3)ccc2F)c1	none
O=S(=O)(Nc1ccc2c(c1)OCO2)c1ccccc1	CYP2C19 inhib 100, CYP2C9 inh 88
CS(=O)(=O)N1CCCC(C(=O)NCc2ccc(F)cc2Cl)C1 (stereo not drawn)	none
Cc1sc2nc(SCC(=O)NCc3ccco3)n(CCc3ccccc3)c(=O)c2c1C	CYP2C9 inh 65
Cc1ccc(OCC(=O)NNC(=O)c2cc3ccccc3o2)cc1C	none
Cc1cccc(NC(=O)CCCCCN2C(=O)c3ccccc3C2=O)n1	CYP2C9 inh 79
COCCn1c(N)c(S(=O)(=O)c2cccs2)c2nc3ccccc3nc21	none
CCCCn1c(N)c(Sc2ccc(Cl)cc2)c(=O)[nH]c1=O	none
CC1CC(=O)N(CC(=O)NCc2ccc3c(c2)OCO3)c2ccccc2S1 (stereo not drawn)	CYP2C19 inhib 100.3
Cc1cc(Oc2nnnn2-c2ccccc2)ccc1Cl	CYP2C19 inhib 58.2, CYP2C9 inh 61.2
C=CCn1c(SCCOc2ccccc2)nnc1C(C)NC(=O)c1ccccc1 (stereo not drawn)	none
CC(=O)c1cccc(S(=O)(=O)N2CCCC(c3nc(-c4ccc(C)o4)no3)C2)c1 (stereo not drawn)	none
CNC(=O)C(Sc1ccccc1)c1ccccc1 (stereo not drawn)	CYP2C19 inhib 91 (no result: sEH inhibitor, sEH act)
COc1ccc(CNC(=O)Cn2cnc3c(=O)n(C)c(=O)n(C)c32)cc1	none
CCc1[nH]nc2c1C(c1ccc(Br)s1)C(C#N)=C(N)O2 (stereo not drawn)	CYP2C19 inhib 67.3, CYP2C9 inh 66.2
COc1ccc(OC)c(NC(=O)Cc2coc3ccc(C)cc23)c1	CYP2C19 inhib 53
Cc1ccccc1OCC(O)Cn1c(NCc2ccco2)nc2c1c(=O)n(C)c(=O)n2C (stereo not drawn)	CYP2C19 inhib 86.9, CYP2C9 inh 92.6
Cc1cc(C(=O)N(C)CC(=O)Nc2ccccc2C(F)(F)F)c(C)o1	none (no result: sEH inhibitor, sEH act)
COc1ccc(-c2nc3c(n2O)CCCC3=O)cc1OC	none
CSc1nnc(-c2cccc(C)c2)n1N	none
O=c1[nH]c(CN2CCN(Cc3ccc4c(c3)OCO4)CC2)nc2ccccc12	none (no result: CYP2C9 activ, CYP2C19 inhib, CYP2C19 activ, CYP2C9 inh)
CCOc1ccc(C(=O)Nc2c3c(nn2-c2cccc(C)c2C)CS(=O)C3)cc1 (stereo not drawn)	none
O=C(OCc1ccccc1)c1cccc(-c2nnn(Cc3ccccc3)n2)c1	CYP2C9 inh 63
N#CCCn1c(Cl)nc2ccccc21	none
COc1ccc(/C(=N\O)c2ncc(C(F)(F)F)cc2Cl)cc1	CYP2C19 inhib 79.1
Nc1ccccc1OCCOCCOc1ccccc1N	none
c1ccc(Cc2nnc3sc(-c4ccc5c(c4)OCO5)nn23)cc1	none (no result: CYP2C9 activ, CYP2C19 inhib, CYP2C19 activ, CYP2C9 inh)
COCCCNC(=O)c1c(-c2ccccc2)noc1C	none
Cc1ccc(N/C=C/C(=O)C(C)(C)C)c(O)c1	none
CCCCOc1c(Br)cc(/C=C2\N=C(C)OC2=O)cc1OCC	none
O=C(c1ccc(Br)cc1)N(C1=NCCCCS1)c1ccccc1	none
CCCC(C)NC(=O)c1cc(Cl)ccc1OC (stereo not drawn)	CYP2C9 activ 3.5
